# G9a block: blocks human histone lysine methyltransferase G9a | G9a H3K9 monomethylation, AlphaScreen, 2 h | Potency, µM (series often up to 102 µM), for the others: top-dose activity, negative = inhibition, actives largely listed as inhibitors | 350,000 tested, 8.8% active; also: % is scaled to controls: 0 for no effect and ±100 for the full control effect; nearly all actives have a fitted effect of over 75% in size
#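 Chemiluminescent proximity detection of H3K9 monomethylation, read after 10 min bead incubation in the dark. Reaction: 20 nM G9a, 500 nM biotin-H3K9 peptide, 20 uM SAM cofactor, 2 h, room temperature, following 15 min enzyme-compound preincubation.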
# Sfp PPTase inh: inhibitors of Bacillus subtilis Sfp phosphopantetheinyl transferase. Biochemical Sfp PPTase activity, qHTS. Potency, µM, for inactives: largest response in the series, negative = inhibition, hits mostly inhibitors. 310,000 tested, 3.5% active;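 also: the enzyme is Sfp with the accession as filed and its product quenches rhodamine fluorescence; 0% = enzyme reaction without inhibitor and -100% = no enzyme wells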
#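 Fluorescence-quenching assay: 15 nM Sfp-PPTase preincubated 15 min at room temperature with compound, then 5 uM rhodamine-CoA and 12.5 uM BHQ-2-labelled YbbR peptide added. Fluorescence (ex 525/em 598 nm) read at start and after 30 min; difference gives rate.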
# HP1b chromo inh: HP1-beta chromodomain-methylated histone interaction inhibition. P83916. AlphaScreen HP1-beta / biotin-H3K9me3 peptide binding. Potency, µM (titrated, usually from 114 µM), for inactives: at the highest dose activity change, negative = inhibition, hits mostly inhibitors. 390,000 tested, 0.56% active; also: nearly all actives have a fitted effect of over 70% in size
#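 Compound inhibition of the preformed complex between 50 nM HP1-beta and 50 nM biotinylated H3K9me3 peptide was read by AlphaScreen. Buffer was PBS pH 7.4 with 0.01% Tween-20. Incubations ran 30 min at room temperature, with 10 ug/mL donor/acceptor beads.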
# L3MBTL1 block: blocks human L3MBTL1. Q9Y468. AlphaScreen L3MBTL1–H3K9me1 peptide binding. Potency, µM (doses to about 57.1 µM), without a hit: at the top dose activity, negative = inhibition, hits mostly inhibitors. 230,000 tested, 0.66% active. AID 485360; also: % is scaled to controls: 0 for no effect and ±100 for the full control effect; nearly all actives have a fitted effect of over 60% in size
#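 Displacement of a biotinylated histone H3(1-15) peptide monomethylated at Lys9 (75 nM) from L3MBTL1 (50 nM) was measured by AlphaScreen after a 30 min room-temperature compound incubation; cefsulodin titration served as intraplate control.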
# BAZ2B block: BAZ2B (human) inhibition; Q9UIF8; AlphaScreen BAZ2B-H3K14Ac peptide displacement; Potency, µM (series often up to 114 µM), for inactives: at the top dose activity change, negative = inhibition, usual class: inhibitors; 360,000 tested, 4.4% active; AID 504333; also: % is scaled to controls: 0 for no effect and ±100 for the full control effect; nearly all actives have a fitted effect of over 60% in size
#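 AlphaScreen luminescence quantifies BAZ2B engagement of H3K14Ac peptide; the protein and biotinylated peptide are both at 50 nM final, buffer PBS pH 7.4 with 0.01% Tween-20, all steps at room temperature.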
# JMJD2A Tudor: blocks the human JMJD2A Tudor domain. AlphaScreen JMJD2A-Tudor / H3K4me3 peptide binding. Potency, µM (highest dose often 114 µM), inactives show top-dose activity change, negative = inhibition, usual class: inhibitors. 390,000 tested, 4.4% active; also: % is scaled to controls: 0 for no effect and ±100 for the full control effect; nearly all actives have a fitted effect of over 50% in size
# An asterisk follows results filed as active; ? = inconclusive; nt = not tested or not shown; ! = a repeat was not active; [ ] = another dose, or the depositor's remark. Shown are actives, neighbours in structure and some others; about 12% of the full set was active somewhere. Calls follow the shape of the dose curve; as a rule, active = well fitted curve in the direction sought with a large enough effect; inconclusive = small, poorly fitted or top-dose-only effect, or another doubt; inactive = no such curve, though single readings can be large; an effect the other way counts as inactive or inconclusive. Potency is read from the fitted curve at half-maximal effect.
SMILES,G9a block,Sfp PPTase inh,HP1b chromo inh,L3MBTL1 block,BAZ2B block,JMJD2A Tudor
O=C(O)[C@H]1NCCC[C@H]1C(=O)O,6.7µM*!,nt,nt,nt,nt,nt
CCOC(=O)c1sc(N=NC2=C(O)CCCC2=O)c(C(=O)OCC)c1C,14µM*,-25%,?,3.5µM*,13µM*,25µM*
CCN(C(=O)C1CCCCC1)c1nnc(-c2cccnc2)s1,50µM*,-5%,52%,4%,?,?
Cn1c(CSCc2ccc(Cl)cc2Cl)n[nH]c1=S,nt,-19%,3%,-7%,-7%,-29%
Cc1cc(C)cc(NC(=O)CSc2ccc(-c3ccco3)nn2)c1,25µM*,22µM*,-2%,-19%,?,-23%
CCOC(=O)c1ccc(NC(=O)c2nsc3ccccc23)cc1,3.2µM*,nt,86%,nt,50%,64%
CC1CCC(C(=O)O)NC1c1cccc(N2CCCC2=O)c1 (stereo not drawn),nt,-4%,nt,nt,nt,nt
CCc1ccc(OCC2c3cc(OC)c(OC)cc3CCN2C(=O)Cc2ccc(OC)c(OC)c2)cc1 (stereo not drawn),-29%[59 µM],nt,?,nt,?,?
C=CCC(C)(Nc1ccccc1)C(=O)OCC (stereo not drawn),nt,-17%,nt,nt,nt,nt
S=C(Nc1ccc2c(c1)OCCO2)Nc1ccccc1Cl,79µM*,18%,1%,nt,-18%,-8%
COc1ccc(NC(=S)NC(=O)/C=C/c2cccs2)cc1,?,14%,19%,-1%,-12%,-20%
O=C(O)c1[nH]c2ccccc2c1NS(=O)(=O)Cc1ccccc1,?,26%,6%,nt,-38%,?
COc1ccc(-n2c(Cc3cccn3C)nnc2SCC(=O)Nc2ccc(Cl)cc2)cc1,?,16%,-24%,-17%,?,?
C#CCOCCOCCOCCNc1nc(N2CCN(C(=O)[C@H]([C@@H](C)CC)n3cc([C@@H](N)Cc4ccc(O)cc4)nn3)CC2)nc(N2CCN(C(=O)[C@H](CCCCN)n3cc([C@@H](N)CC(C)C)nn3)CC2)n1,?,8%,nt,-24%,79µM*,nt
COc1cccc(C(=O)/C=C/Nc2ccc(S(=O)(=O)Nc3cc(OC)nc(OC)n3)cc2)c1,79µM*,-5%,16%,nt,?,-20%
O=c1c(-c2ccccc2)nc2cnc(Nc3ccccc3)nc2n1Cc1cccs1,27%[0.501 µM],9%,nt,nt,nt,nt
N#CCCn1c(=O)c(-c2ccccc2)nc2cnc(OCc3ccccc3)nc21,2%[12.7 µM],-7%,nt,nt,nt,nt
Cc1c(Cl)cccc1NC(=O)CCN1CCCCC1,?,7%,20%,0%,-4%,-1%
O=C(NNC(=S)NCc1ccco1)c1ccccc1Br,55%,17%,42%,nt,2%,-9%
CC(=O)N(c1ccc2oc(=O)sc2c1)S(=O)(=O)c1ccc(C(=O)O)cc1,18µM*,56µM*,11%,nt,-15%,-24%
Cc1ccc(Cn2c(=O)n(Cc3ccccc3Cl)c(=O)c3ccccc32)cc1,4%[59 µM],nt,7%,nt,-2%,-15%
O=C1NC(=Nc2ccccc2Cl)S/C1=C\c1cccc([N+](=O)[O-])c1O,8.9µM*,-23%,?,nt,11µM*,40µM*
O=C(CC1N=C2c3ccccc3N=C(SCc3ccccc3F)N2C1=O)NCc1ccc2c(c1)OCO2 (stereo not drawn),-1%[59 µM],nt,10%,nt,-11%,-15%
CC1CCN(CCCC(=O)c2ccc(F)cc2)CC1,-41%[12.7 µM],4%,nt,nt,nt,nt
OCCc1ccc(O)cc1,-5%[59 µM],nt,13%,12%,-5%,-21%
Cc1[nH]c2ccc(C(=O)N3CCN(c4ccc(F)cc4)CC3)cc2c1C,79µM*,1%,-24%,nt,35µM*,50µM*
CSc1nsc(SC)c1NC(=O)OCC1CCCO1 (stereo not drawn),?,56µM*,25%,-5%,2%,-8%
CCOC(=O)c1c(N)sc(C(=O)N2CCCCCC2)c1C,-15%,1%,6%,-2%,4%,-8%

# Assay outcomes as filed in PubChem BioAssay.
